Hits are enriched below; roughly 2.8% of the tested compounds scored in any of these assays.
Pol eta inh-1 – qHTS for Inhibitors of Polymerase Eta; DNA polymerase eta (Homo sapiens), Q9Y253; recombinant Pol eta, fluorescent DNA replication assay; Potency, µM (titrated, usually from 114 µM), without a hit: top-dose activity change, negative = inhibition, hits mostly inhibitors; 390,000 compounds, 1.2% hits; AID 588591, 2011; note: potency is the fitted concentration of half-maximal effect; % is set by controls: 0 for no effect and ±100 for the full control effect
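Pol eta (10 nM) was preincubated with compounds for 15 min at room temperature, after which fluorescent replication substrate (50 nM final) was added to start the reaction. Fluorescence was read kinetically at 0 and 10 min.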
Pol beta inh – qHTS Assay for Inhibitors of DNA Polymerase Beta | P06746 | Pol beta primer extension/strand displacement, fluorescence kinetic | Potency, µM (series often up to 114 µM), inactives show top-dose activity change, negative = inhibition, hits mostly inhibitors | 340,000 compounds, 1.3% hits; note: potency is the fitted concentration of half-maximal effect; % is set by controls: 0 for no effect and ±100 for the full control effect
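Reaction started by 50 nM substrate onto compound-treated Pol beta (10 nM, 15 min preincubation, room temperature); plates read at 0 min and 10 min. Normalized concentration-effect data fitted by four-parameter Hill equation.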
Pol kappa inh-1 – qHTS for Inhibitors of Polymerase Kappa. Potency, µM (top dose mostly 107 µM), without a hit: at the highest dose activity, negative = inhibition, hits mostly inhibitors. AID 588579, 2011. purified Pol kappa, fluorescent DNA synthesis assay, 10 min. DNA polymerase kappa (Homo sapiens), Q9UBT6. 400,000 compounds, 0.53% hits; note: potency is the fitted concentration of half-maximal effect; % is set by controls: 0 for no effect and ±100 for the full control effect
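Kinetic fluorescence readout at 0 and 10 min followed reaction start with substrate at 50 nM final. Beforehand, enzyme (10 nM Pol kappa) stood 15 min with compound at room temperature; buffer-only wells were negative controls.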
POLI inh – qHTS for Inhibitors of Polymerase Iota. DNA polymerase iota (Homo sapiens), Q9UNA4. Pol iota fluorescent replication assay, 10 min. Potency, µM (doses to about 115 µM), inactives show at the highest dose activity, negative = inhibition, most hits filed as inhibitors. 390,000 compounds, 1% hits. AID 588590, 2011; note: potency is the fitted concentration of half-maximal effect
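Pol iota at 10 nM preincubated 15 min with compounds at room temperature; reaction started with fluorescent substrate, 50 nM final. Fluorescence read kinetically at 0 and 10 min; buffer-only wells as negative control.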
PI5P4Ka inh – qHTS for Inhibitors of phosphatidylinositol 5-phosphate 4-kinase (PI5P4K). Phosphatidylinositol 5-phosphate 4-kinase type-2 alpha (Homo sapiens), P48426. PI5P4Kalpha enzyme, ADP-Glo luminescence, 60 min; stronger effect = lower value. max response, %. 330,000 compounds, 1.2% hits; active = max response of -50% or lower; inconclusive = between -30% and -50%; inactive = -30% or higher; note: value at the top dose of about 77 µM; % is set by controls: 0 for no effect and ±100 for the full control effect
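Reactions run in 0.038 M HEPES pH 7.4, 0.28 mM EGTA, 0.1% CHAPS and 5% DMSO, with PI5P4Kalpha, substrate, compound and 5 microM ATP final, one hour at room temperature. Readout is ADP-Glo luminescence.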
WRN inhibitor – qHTS for Inhibitors of WRN Helicase. WRN helicase unwinding, fluorescent forked duplex, kinetic. Potency, µM (series often up to 114 µM), for inactives: top-dose activity change, negative = inhibition, most hits filed as inhibitors. 360,000 compounds, 0.46% hits. AID 651768, 2012; note: potency is the fitted concentration of half-maximal effect; % is set by controls: 0 for no effect and ±100 for the full control effect; nearly all actives have a fitted effect of over 55% in size
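Kinetic red-fluorescence monitoring (525/598 nm) tracks WRN helicase activity after 100 nM fluorophore-quencher forked duplex and 2 mM ATP are added to 20 nM enzyme pretreated 15 min at room temperature with compound.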
GALK inh confirm – Confirmation Assay for Inhibitors of Human Galactokinase (GALK) | shares compounds with Pol eta inh-1 | purified GALK, Kinase-Glo ATP depletion luminescence | Potency, µM (top dose mostly 115 µM), for the others: top-dose activity, negative = inhibition, most hits filed as inhibitors | 150 compounds, 70% hits | AID 2015, 2009
GALK redox cs – Confirmatory Assay for Inhibitors of Human Galactokinase (GALK): Phenol-HRP redox assay counterscreen | 150 compounds, 40% hits | Potency, µM (titrated, usually from 115 µM), for the others: at the top dose activity change, negative = H2O2 signal, most hits filed as inhibitors | shares compounds with Pol eta inh-1 | Phenol red-HRP H2O2 redox cycling, absorbance 600 nm
HEK293 tox – Secondary Assay for Inhibitors of Human Galactokinase (GALK): HEK-293 Cell Viability Assay; shares compounds with Pol eta inh-1; HEK-293 viability, ATP luminescence (CellTiter-Glo), 24/48 h; Potency, µM (top dose mostly 46.1 µM), without a hit: at the top dose activity change, negative = cytotoxicity, usual class: inhibitors; 170 compounds, 10% hits; AID 2547, 2010; note: potency is the fitted concentration of half-maximal effect; % is set by controls: 0 for no effect and ±100 for the full control effect
Pol kappa inh-2 – qHTS for Inhibitors of Polymerase Kappa: Confirmatory Assay for Cherry-picked Compounds; shares compounds with Pol eta inh-1; Potency, µM, most hits filed as inhibitors; purified Pol-kappa, fluorescent strand-displacement substrate; 920 compounds, 76% hits; note: potency is the fitted concentration of half-maximal effect
Pol eta inh-2 – qHTS for Inhibitors of Polymerase Eta: Confirmatory Assay for Cherry-picked Compounds. shares compounds with Pol eta inh-1. Pol eta primer extension, TAMRA/BHQ fluorescence, 10 min. Potency, µM, usual class: inhibitors. 2,600 compounds, 64% hits; note: potency is the fitted concentration of half-maximal effect
Starred values were filed as active, the others as inactive; [ ] = another dose, or the depositor's remark. Unless noted, calls come from the whole dose curve; as a rule, active = well fitted curve in the direction sought with a large enough effect; inconclusive = small, poorly fitted or top-dose-only effect, or another doubt; inactive = no such curve, though single readings can be large; an effect the other way counts as inactive or inconclusive.

Results for Cc1nnc(SCc2nc3sc(C(=O)O)c(C)c3c(=O)[nH]2)s1 ?
Pol eta inh-1: 22µM*; Pol beta inh: 0%; Pol kappa inh-1: 89µM*; POLI inh: 20µM*; PI5P4Ka inh: -62*; WRN inhibitor: -23%; Pol eta inh-2: 43*

Results for C/C(=N\Nc1ccc(Cl)c(C(=O)O)c1)c1cccs1 ?
Pol eta inh-1: 18µM*; Pol beta inh: 14µM*; Pol kappa inh-1: inconclusive; POLI inh: inconclusive; PI5P4Ka inh: -7; WRN inhibitor: -14%[11.6 µM]; Pol eta inh-2: 30*

Results for COc1ccc(/C=N/NC(=O)c2[nH]c3ccc(Cl)cc3c2-c2ccccc2)c(C(=O)O)c1OC ?
Pol eta inh-1: 79µM*; Pol beta inh: -20%; Pol kappa inh-1: -6%; POLI inh: 27%; PI5P4Ka inh: -5; WRN inhibitor: inconclusive; Pol eta inh-2: 38*

Results for COc1ccc(NC(=O)Nc2cc(C)cc(C)c2)cn1 ?
Pol eta inh-1: -13%; Pol beta inh: 7%; Pol kappa inh-1: -6%; POLI inh: 5%; PI5P4Ka inh: -4; WRN inhibitor: 1%

How did Cc1nc2ccc(NC(=O)COc3ccccc3F)cc2s1 do in these assays?
Pol eta inh-1: -22%; Pol beta inh: 13%; Pol kappa inh-1: -14%; POLI inh: -14%; PI5P4Ka inh: 3; WRN inhibitor: -13%

What do the screens show for `CCCn1c(N)c(C(=O)CSc2nncs2)c(=O)[nH]c1=O`?
Pol eta inh-1: -16%; Pol kappa inh-1: -5%; POLI inh: 23%; PI5P4Ka inh: 1; WRN inhibitor: 2%

Results for Cc1snc(S(=O)(=O)/C(C#N)=N/Nc2cccc(C(F)(F)F)c2)c1C#N ?
Pol eta inh-1: 1%; Pol beta inh: 21%; Pol kappa inh-1: -21%; POLI inh: -2%; PI5P4Ka inh: 27; WRN inhibitor: -29%; GALK inh confirm: 24µM*; GALK redox cs: 1%; HEK293 tox: 11%

How did COc1ccc(NC(=O)/C(C#N)=C/c2ccc(-c3ccc(Cl)c(C(=O)O)c3)o2)cc1 do in these assays?
Pol eta inh-1: 22µM*; Pol beta inh: 0%; Pol kappa inh-1: -26%; POLI inh: inconclusive; PI5P4Ka inh: -24; WRN inhibitor: -11%[11.6 µM]; Pol kappa inh-2: inconclusive

Results for COc1cc(/C=C2/C(=O)NN(c3ccc(Cl)c(Cl)c3)C2=O)cc([N+](=O)[O-])c1O ?
Pol eta inh-1: 20µM*; Pol beta inh: 20µM*; Pol kappa inh-1: -86%; POLI inh: 18µM*; PI5P4Ka inh: -88*; WRN inhibitor: 50µM*; GALK inh confirm: 33µM*; GALK redox cs: -3%; HEK293 tox: 13%; Pol eta inh-2: 30*

What do the screens show for `COCCNc1nc(NCCOc2ccccc2Cl)c2sc(-c3ccccc3)cc2n1`?
PI5P4Ka inh: inconclusive; WRN inhibitor: 3%

How did N#Cc1ccc(CN(Nc2ccccc2)c2ccccc2)cc1 do in these assays?
Pol eta inh-1: -9%; PI5P4Ka inh: 0; WRN inhibitor: -1%

Results for Cc1ccc(S(=O)(=O)c2cc3c(=O)n4ccccc4nc3n(CC3CCCO3)c2=N)cc1C (stereo unspecified) ?
Pol eta inh-1: -18%; Pol beta inh: -1%; Pol kappa inh-1: -4%; POLI inh: 17%; PI5P4Ka inh: 0; WRN inhibitor: -10%

What do the screens show for `COc1ccc(N2CC(C(=O)Nc3nnc(SCC(=O)NCc4ccco4)s3)CC2=O)cc1` (stereo unspecified)?
Pol eta inh-1: 22µM*; Pol beta inh: inconclusive; Pol kappa inh-1: -42%; POLI inh: inconclusive; PI5P4Ka inh: inconclusive; WRN inhibitor: inconclusive; Pol kappa inh-2: 42*; Pol eta inh-2: inconclusive

What do the screens show for `CC(=O)c1ccc(Sc2ccccc2)c([N+](=O)[O-])c1`?
Pol eta inh-1: -13%; Pol beta inh: -1%; Pol kappa inh-1: -3%; POLI inh: 39%; PI5P4Ka inh: 3; WRN inhibitor: -4%

What do the screens show for `O=c1c(O)cc(C2Oc3cc(O)cc(O)c3CC2O)cc2c(C3Oc4cc(O)cc(O)c4CC3O)cc(O)c(O)c12` (stereo unspecified)?
Pol kappa inh-1: 0.71µM*; GALK inh confirm: 5.3µM*; GALK redox cs: 5.3µM*; HEK293 tox: -2%

From PubChem BioAssay
